{
  "source": "ChEMBL document CHEMBL3988442",
  "about": "“University of Dundee, Small-Polar-MMV Screening Library” (2021)",
  "note": "Out of some 48,000 compounds screened, about 13,000 (27%) showed an effect of 50% or more. The list shows a part of the results.",
  "data": [
    {"test_system": "Wolbachia pipientis", "experiment": "Anti-Wolbachia Cell-Based Screen", "assay_type": "functional", "design": "scale not given: in the data most compounds retested in dose-response had high values", "conditions": "5 µM", "units": {"Percent Effect": "%"}, "values": [
      {"smiles": "Cc1cc(C)cc(N(CCC#N)C(=O)CN2CCCC2c2cccs2)c1", "note": "(centres undefined)", "Percent Effect": -27.93},
      {"smiles": "O=C1N(Cc2ccc(F)c(F)c2)CCCC12CCN(C1CCSCC1)C2", "note": "(centres undefined)", "Percent Effect": -6.504},
      {"smiles": "Cc1ncc2c(n1)CN(Cc1nnc(Cc3ccccc3)o1)CC2", "Percent Effect": 5.635},
      {"smiles": "CCOc1nnc(CN(Cc2ccccc2)CC(O)c2ccco2)s1", "note": "(centres undefined)", "Percent Effect": 2.067},
      {"smiles": "CCc1nccn1C1CCCN(C(=O)CCc2nccs2)C1", "note": "(centres undefined)", "Percent Effect": 3.707},
      {"smiles": "O=C(O)C(F)(F)F.O=C(O)C(F)(F)F.O=C(O)C(F)(F)F.c1c[nH]c(CN2CCC3(CC2)COCCN(CCN2CCCC2)C3)c1", "Percent Effect": -16.15},
      {"smiles": "O=C1CC(c2cccs2)Cc2[nH]c(=O)c(C(=O)NC3CCCC3)cc21", "note": "(centres undefined)", "Percent Effect": 7.726},
      {"smiles": "CCc1nc(CC(=O)NC(C#N)CC)cs1", "note": "(centres undefined)", "Percent Effect": -7.062},
      {"smiles": "CC1c2ncc(Cn3cccn3)n2CCN1Cc1ccccn1.O=C(O)C(F)(F)F.O=C(O)C(F)(F)F", "note": "(centres undefined)", "Percent Effect": 102.5},
      {"smiles": "O=C(O)C(F)(F)F.O=C(O)C(F)(F)F.O=c1ccc2c(n1Cc1ccncc1)CCN(Cc1ccoc1)CC2", "Percent Effect": 96.18},
      {"smiles": "CC(C)CCn1cc(C(C(=O)O)N2CCCN(C3CCCC3)CC2)cn1", "note": "(centres undefined)", "Percent Effect": 99.16},
      {"smiles": "CC(CCc1ccccc1)CC(=O)NC1CCN(CC(N)=O)CC1", "note": "(centres undefined)", "Percent Effect": -10.07},
      {"smiles": "COc1ccnc(NCC2CN(C3CC3)CCO2)n1", "note": "(centres undefined)", "Percent Effect": 0.4171},
      {"smiles": "COCCOc1ccccc1NC(C)C(=O)NC(=O)NC(C)(C)C", "note": "(centres undefined)", "Percent Effect": 2.141},
      {"smiles": "Cc1cc(Cl)ccc1-n1ncc(C(=O)NCC2COC(C)(C)O2)c1N", "note": "(centres undefined)", "Percent Effect": 154.2},
      {"smiles": "CC(C)NC(=O)N1CCC2(CC1)C(=O)NCCN2Cc1ccccc1.O=C(O)C(F)(F)F", "Percent Effect": -27.1},
      {"smiles": "CN(CCCc1cnn(C)c1)C(=O)C1CCN(C(=O)C2CCC2)CC1", "Percent Effect": 14.43},
      {"smiles": "COCc1ccc(C(=O)NS(=O)(=O)c2ccc3c(c2)CCC(=O)N3)cc1", "Percent Effect": -28.72},
      {"smiles": "CCC(CO)N(Cc1ccccn1)Cc1c[nH]nc1-c1ccc(F)cc1", "note": "(centres undefined)", "Percent Effect": -3.197},
      {"smiles": "Cn1ccc(C(=O)NCC2(O)CCN(c3cnccn3)C2)n1", "note": "(centres undefined)", "Percent Effect": 120.2},
      {"smiles": "CNC(=O)[C@H]1C[C@@H]2CN(Cc3ccccc3)C[C@H]1O2.O=C(O)C(F)(F)F", "Percent Effect": 106.1},
      {"smiles": "Cc1ccc(-c2ccnc(NC(C)c3c(C)n[nH]c3C)n2)c(C)n1", "note": "(centres undefined)", "Percent Effect": 5.666},
      {"smiles": "O=C(CSCC1CC1)N1C[C@@H]2CC[C@H](C1)N(Cc1ccccn1)C2=O", "Percent Effect": 4.164},
      {"smiles": "O=C(O)c1cncc(Cc2cccc(F)c2)c1", "Percent Effect": 136.9},
      {"smiles": "CC(NC(=O)COc1ccc(F)cc1)c1nnc2n1CCCCC2", "note": "(centres undefined)", "Percent Effect": -2.87},
      {"smiles": "Cc1cc(Br)cnc1NCCN1CCC(N(C)C)CC1", "Percent Effect": 23.33},
      {"smiles": "COc1cc(NC(=O)NC2CCOCC2)ccc1N1CCOC1=O", "Percent Effect": -14.6},
      {"smiles": "CCN1CCOC(CNCc2cnc(N(CC)CC)s2)C1", "note": "(centres undefined)", "Percent Effect": 78.01},
      {"smiles": "Cc1nc(Cn2c3c(ccc2=O)CC(NC(N)=O)CC3)cs1", "note": "(centres undefined)", "Percent Effect": 99.56},
      {"smiles": "CC(CCSc1ccccc1)N1CCN(C(=O)c2cccs2)CC1", "note": "(centres undefined)", "Percent Effect": 0.564},
      {"smiles": "O=C(c1coc2ccccc12)N1CCCC1", "Percent Effect": 2.375},
      {"smiles": "CN1CSC[C@H]1C(=O)N1CCC(Cc2ccccc2F)CC1", "Percent Effect": -34.6},
      {"smiles": "COc1ccccc1OC1(C(=O)O)CCN(c2nccnc2OC)CC1", "Percent Effect": -49.7},
      {"smiles": "Cc1ncc(CNc2cnccc2CO)s1", "Percent Effect": 7.83}
    ]}
  ]
}
